From PubChem BioAssay (Tox21) come the findings set out here.

The structures appear in SMILES notation. Records with an inconclusive call do not appear. A call without a number means that no potency is given here. Values without a mark were called inactive. Active and inactive are the calls of the source. The call rests on the fitted dose curve.
Potency means the concentration at half of the fitted maximal effect.

Sequence of 5-hydroxytryptamine receptor 2A (Homo sapiens) (P28223 whole entry, looked up): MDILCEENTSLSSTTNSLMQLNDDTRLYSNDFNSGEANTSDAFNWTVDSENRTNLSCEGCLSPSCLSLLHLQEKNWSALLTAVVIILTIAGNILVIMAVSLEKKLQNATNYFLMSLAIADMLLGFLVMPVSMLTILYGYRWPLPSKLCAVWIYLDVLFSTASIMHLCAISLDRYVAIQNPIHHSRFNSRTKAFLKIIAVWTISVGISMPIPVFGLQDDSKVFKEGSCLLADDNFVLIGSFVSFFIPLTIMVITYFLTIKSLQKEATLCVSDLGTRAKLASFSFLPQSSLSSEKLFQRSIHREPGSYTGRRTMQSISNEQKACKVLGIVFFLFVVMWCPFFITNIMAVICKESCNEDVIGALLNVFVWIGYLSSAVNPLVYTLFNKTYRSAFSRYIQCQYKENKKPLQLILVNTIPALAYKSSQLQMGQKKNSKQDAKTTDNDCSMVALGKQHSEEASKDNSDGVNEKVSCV

The assay concerns the target 5-hydroxytryptamine receptor 2A (Homo sapiens) (UniProt P28223). The experiment in a line: 5-hydroxytryptamine receptor 2A (HTR2A) small molecule antagonists, cell-based qHTS assay (AID 1963586). Further: nearly all actives have a fitted effect of over 45% in size. The conditions noted are these: HTR2A-CHO cells, DOI-induced calcium flux, fluorescence; series mostly up to 61.5 µM. The source says:
National Center for Advancing Translational Sciences [NCATS]
Division of Preclinical Innovation [DPI]
U.S. Environmental Protection Agency [EPA]
National Institutes of Environmental Health Sciences [NIEHS]
National Toxicology Program [NTP]
U.S. Food and Drug Administration [FDA]
The HTR2A receptor is a subtype of the 5-HT2 receptor that belongs to the serotonin receptor family and is a G protein-coupled receptor (GPCR). The HTR2A-CHO cell line stably expressing human 5-hydroxytryptamine receptor 2A (HTR2A) can be used for screening antagonists of interactions between 5-HT2 and its ligands. The HTR2A-CHO calcium flux assay is a homogeneous fluorescence-based assay for detecting the intracellular calcium level using FDSS kinetic plate reader system.
Tox21 Assay Protocol Summary:
HTR2A-CHO cells were dispensed at 2000 cells/3uL/well in 1536-well black-clear bottom plates using a Multidrop Dispenser. After the assay plates were incubated at a 37 C/5% CO2 incubator for 18 h, 3 uL of Dye Loading Buffer was transferred to the assay plate by a Flying Reagent Dispenser. The assay plates were incubated at 37 C for 1h. For antagonist mode, 23 nL of compounds dissolved in DMSO, positive controls or DMSO only was transferred to the assay plate by a pin tool. After 5 min incubation at room temperature, 1.5 uL of 4-Iodo-2,5-dimethoxy-alpha-methylbenzeneethanamine hydrochloride (DOI) at 4nM was added to each well. The fluorescence intensity in the plates was measured using FDSS 7000EX kinetic plate reader for 3 min at 1 sec intervals.
Take `N#CCCN(CCO)CCO`: the Potency result was “inactive”.
Same read-out and setting: for `CSC(=O)c1cccc2nnsc12` the value was “inactive”; for `O=[N+]([O-])c1ccc(O)cc1`, “inactive”.
Still for that read-out and setting: the value for `C=CCc1cc(S(=O)(=O)c2ccc(O)c(CC=C)c2)ccc1O` was “inactive”; that for `O=C[C@@H](O)[C@H](O)[C@H](O)CO` was “inactive”; that for `Cc1cccc(OCCOc2cccc(C)c2)c1` was “inactive”.
The same measure, in the same setting: the value for `C[C@H]1O[C@@H](O[C@H]2CC[C@@]3(C)[C@H](CC[C@@H]4[C@@H]3C[C@@H](O)[C@]3(C)[C@@H](C5=CC(=O)OC5)CC[C@]43O)C2)C[C@H](O)[C@@H]1O[C@H]1C[C@H](O)[C@H](O[C@H]2C[C@H](O)[C@H](O[C@@H]3O[C@H](CO)[C@@H](O)[C@H](O)[C@H]3O)[C@@H](C)O2)[C@@H](C)O1` was “inactive”.
Consider `S=c1[nH]c2ccccc2s1`, for which the Potency result is “inactive”.
The same measure, in the same setting: the value for `CC(C(=O)O)c1ccc(C(=O)c2cccs2)cc1` (stereo not given) was “inactive”.
As for `CC[N+](C)(CC)CC`, the Potency result is “inactive”.
The same measure, in the same setting: the value for `CC(=O)CCC1=C(C)CCCC1(C)C` was “inactive”.
In the case of `C=C1c2cccc(O)c2C(O)=C2C(=O)[C@]3(O)C(O)=C(C(N)=O)C(=O)[C@@H](N(C)C)[C@@H]3[C@@H](O)[C@H]12`, the Potency entry is “inactive”.
The same measure, in the same setting: the value for `O=C(OCCOCCOCCOC(=O)c1ccccc1)c1ccccc1` was “inactive”.
For the molecule `Cc1cc(=O)c2c(O)c3c(O)cc(=O)c4c3c3c(cc(O)c1c23)C(C)(C)C=4O`, the activity, negative = inhibition was 1.4% [at 12.7 µM].
Take `CCCCCSCCCCC`: the Potency entry is “inactive”.
With `CN(C)CCOC(c1ccccc1)c1ccc(Br)cc1` (stereo not given), the Potency is 6.5 µM (active).
As to `CC(C)c1nnc2ccc(-c3ocnc3-c3cc(F)ccc3F)cn12`, the Potency result was “inactive”.
On the same count and under the same terms, the value for `CCCCCCOC(=O)CCCCCCCC(=O)OCCCCCC` was “inactive”; that for `CC(=O)Nc1cccc(N)c1` was “inactive”.
On the same count and under the same terms, the value for `CNS(=O)(=O)c1cc(C(=O)N2CCC(CCN3C4CCC3CC(n3c(C)nc5ccccc53)C4)(c3cccc(F)c3)CC2)c(Cl)cc1F` (stereo not given) was “inactive”; that for `CC(C)COC(=O)c1ccc(O)cc1` was “inactive”.
With `CC1(C)C(=O)N(Br)C(=O)N1Br`, the Potency result is “inactive”.
For the molecule `c1ccc(C[n+]2cccc3ccccc32)cc1`, the Potency result is “inactive”.
The same measure, in the same setting: the value for `CCCCCC` was “inactive”; that for `O=C(O)C(=O)Cc1ccccc1` was “inactive”; that for `C=C(C)[C@@H]1CC=C(C)CC1` was “inactive”.
With `CCOC(=O)c1ccc(N(C)C)cc1`, the Potency entry is “inactive”.
As for `Cc1cc2nc(N)sc2cc1C`, the Potency entry was “inactive”.
The same measure, in the same setting: the value for `CCOc1nc2cccc(C(=O)OC(C)OC(=O)OC3CCCCC3)c2n1Cc1ccc(-c2ccccc2-c2nn[nH]n2)cc1` (stereo not given) was “inactive”.
Still for that read-out and setting: the value for `CCCCCC=CCC=CCCCCCCCC(=O)OCC` was “inactive”.
On the same count and under the same terms, for `C=Cc1ccc(OC(C)=O)cc1` the value was “inactive”; for `CC(=O)OCC(=O)NCCCOc1cccc(CN2CCCCC2)c1`, “inactive”.
Take `Clc1ccc(C(Cn2ccnc2)OCc2ccsc2Cl)c(Cl)c1` (stereo not given): the Potency result is “inactive”.
As for `O=Cc1ccccc1Cl`, the Potency result is “inactive”.
The same measure, in the same setting: the value for `c1ccc2c(c1)-c1ccc3ccc4cccc5cc-2c1c3c45` was “inactive”; that for `NC(N)=NN=C(/C=C/c1ccc([N+](=O)[O-])o1)/C=C/c1ccc([N+](=O)[O-])o1` was “inactive”; that for `Oc1ccc(Cl)cc1C1CCCC1` was “inactive”.
Same read-out and setting: the value for `CC(C)(C)c1ccc(OC(=O)c2ccccc2O)cc1` was “inactive”; that for `COC(=O)c1ccccc1OC` was “inactive”; that for `O=CC=C(c1ccccc1)c1ccccc1` was 42.4 µM (active).
